Source: the supplement of paper PMC10849652
Targets with a hit are over-represented here; the source holds about 7,900 in all. About 0.6% of all pairs of compound and target were hits.

Key:
Experiment in all cases: log2 fold change, soluble protein after heating vs DMSO (PISA); higher = thermal stabilisation; K562 cells, 10 uM, 30 min; active = over 0.2 and 3.5 SD of the protein, either way, in both replicates (recomputed)
[1] = target: ZNF217 (UniProt O75362)
Method in brief: (§1)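 Values are thermal stability changes relative to control samples and are taken from duplicates. They are stated as log2 fold changes. Before quantification by TMTpro 16plex LC-MS/MS with equalised channel sums, K562 cells at 2×10^6 cells/mL were treated with 10 μM compound for 30 min, heated in aliquots for 3 min across 48°C-58°C, pooled, extracted in PBS with 0.5% NP-40 at 4°C, and centrifuged at 21,000xg for 90 min to give the soluble supernatant.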

[2] = target: ZNF239 (UniProt Q16600)
Method in brief: as §1

[3] = target: ZNF277 (UniProt Q9NRM2)
Method in brief: as §1

[4] = target: ZNF579 (UniProt Q8NAF0)
Method in brief: as §1

[5] = target: ZNF580 (UniProt Q9UK33)
Method in brief: as §1

[6] = target: ZNF609 (UniProt O15014)
Method in brief: as §1

[7] = target: ZNF622 (UniProt Q969S3)
Method in brief: as §1

[8] = target: ZRANB2 (UniProt O95218)
Method in brief: as §1

[9] = target: ZW10 (UniProt O43264)
Method in brief: as §1

[10] = target: ZWILCH (UniProt Q9H900)
Method in brief: as §1

[11] = target: ZYG11B (UniProt Q9C0D3)
Method in brief: as §1

[12] = target: ZNF512 (UniProt Q96ME7)
Method in brief: as §1

[13] = target: ZNF511 isoform 1 (UniProt Q8NB15)
Method in brief: as §1

Measured: log2 fold change

ZNF217, sequence (O75362 whole entry, looked up): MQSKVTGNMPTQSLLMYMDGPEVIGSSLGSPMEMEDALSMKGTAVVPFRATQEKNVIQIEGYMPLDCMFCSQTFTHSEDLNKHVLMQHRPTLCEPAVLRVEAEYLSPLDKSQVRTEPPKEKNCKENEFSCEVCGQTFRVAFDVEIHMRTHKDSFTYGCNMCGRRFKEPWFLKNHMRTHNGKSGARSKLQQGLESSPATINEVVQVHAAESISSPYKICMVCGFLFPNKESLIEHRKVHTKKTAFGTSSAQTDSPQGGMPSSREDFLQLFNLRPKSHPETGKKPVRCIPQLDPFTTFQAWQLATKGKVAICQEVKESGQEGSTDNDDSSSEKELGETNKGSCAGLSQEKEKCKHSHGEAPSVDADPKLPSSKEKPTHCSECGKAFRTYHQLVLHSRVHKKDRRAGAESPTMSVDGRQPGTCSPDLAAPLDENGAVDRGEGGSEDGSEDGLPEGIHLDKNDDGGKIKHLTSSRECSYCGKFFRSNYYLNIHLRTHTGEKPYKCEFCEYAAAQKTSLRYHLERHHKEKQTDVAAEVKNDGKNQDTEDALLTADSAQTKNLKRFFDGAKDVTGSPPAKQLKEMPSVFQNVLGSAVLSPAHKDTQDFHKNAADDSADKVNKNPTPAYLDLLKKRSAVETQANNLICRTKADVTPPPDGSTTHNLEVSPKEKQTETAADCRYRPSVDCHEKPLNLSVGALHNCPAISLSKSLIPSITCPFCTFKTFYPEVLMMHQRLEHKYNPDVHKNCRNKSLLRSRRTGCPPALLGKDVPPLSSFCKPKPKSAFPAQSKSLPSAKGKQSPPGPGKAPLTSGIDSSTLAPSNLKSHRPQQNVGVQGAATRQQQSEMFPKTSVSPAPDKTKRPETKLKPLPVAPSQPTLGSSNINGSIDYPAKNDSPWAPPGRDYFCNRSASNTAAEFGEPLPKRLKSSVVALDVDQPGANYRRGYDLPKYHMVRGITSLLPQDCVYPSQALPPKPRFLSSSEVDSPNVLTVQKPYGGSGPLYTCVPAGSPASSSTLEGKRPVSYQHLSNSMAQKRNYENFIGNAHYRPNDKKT
ZRANB2, sequence (O95218 whole entry, looked up): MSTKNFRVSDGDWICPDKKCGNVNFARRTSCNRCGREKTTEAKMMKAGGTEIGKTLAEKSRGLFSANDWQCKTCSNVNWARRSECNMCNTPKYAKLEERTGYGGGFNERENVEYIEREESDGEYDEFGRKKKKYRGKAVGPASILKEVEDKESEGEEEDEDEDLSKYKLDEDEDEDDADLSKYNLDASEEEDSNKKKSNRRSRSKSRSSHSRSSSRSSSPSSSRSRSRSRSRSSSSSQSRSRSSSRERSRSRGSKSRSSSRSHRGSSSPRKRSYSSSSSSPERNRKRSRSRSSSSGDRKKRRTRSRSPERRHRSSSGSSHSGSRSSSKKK
ZNF511 isoform 1, sequence (Q8NB15 whole entry, looked up, canonical isoform): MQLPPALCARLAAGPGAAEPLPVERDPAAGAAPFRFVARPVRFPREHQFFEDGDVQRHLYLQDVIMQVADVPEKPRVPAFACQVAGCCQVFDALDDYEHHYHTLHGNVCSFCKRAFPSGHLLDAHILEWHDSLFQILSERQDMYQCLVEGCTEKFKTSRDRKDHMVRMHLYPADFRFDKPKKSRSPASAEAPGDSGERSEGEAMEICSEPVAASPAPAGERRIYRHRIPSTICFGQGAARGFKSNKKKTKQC
ZYG11B, sequence (Q9C0D3 whole entry, looked up): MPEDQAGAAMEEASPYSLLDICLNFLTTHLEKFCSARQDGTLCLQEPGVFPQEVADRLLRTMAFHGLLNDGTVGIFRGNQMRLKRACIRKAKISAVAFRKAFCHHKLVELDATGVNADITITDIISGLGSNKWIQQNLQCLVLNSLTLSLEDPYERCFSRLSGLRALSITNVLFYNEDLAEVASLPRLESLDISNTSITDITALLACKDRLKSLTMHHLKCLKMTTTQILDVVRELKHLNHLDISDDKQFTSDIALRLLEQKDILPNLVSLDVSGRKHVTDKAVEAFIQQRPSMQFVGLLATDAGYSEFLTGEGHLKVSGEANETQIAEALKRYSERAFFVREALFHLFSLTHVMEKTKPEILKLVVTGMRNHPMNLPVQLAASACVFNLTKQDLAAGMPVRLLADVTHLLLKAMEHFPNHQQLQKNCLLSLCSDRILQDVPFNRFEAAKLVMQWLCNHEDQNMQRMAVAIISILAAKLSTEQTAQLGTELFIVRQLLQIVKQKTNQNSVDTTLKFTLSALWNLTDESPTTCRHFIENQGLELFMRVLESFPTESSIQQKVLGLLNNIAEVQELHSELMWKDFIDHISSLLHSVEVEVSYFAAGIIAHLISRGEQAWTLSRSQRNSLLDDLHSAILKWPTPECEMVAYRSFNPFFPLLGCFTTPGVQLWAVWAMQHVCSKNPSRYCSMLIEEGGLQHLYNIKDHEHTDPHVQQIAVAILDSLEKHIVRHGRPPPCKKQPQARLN
ZNF622, sequence (Q969S3 whole entry, looked up): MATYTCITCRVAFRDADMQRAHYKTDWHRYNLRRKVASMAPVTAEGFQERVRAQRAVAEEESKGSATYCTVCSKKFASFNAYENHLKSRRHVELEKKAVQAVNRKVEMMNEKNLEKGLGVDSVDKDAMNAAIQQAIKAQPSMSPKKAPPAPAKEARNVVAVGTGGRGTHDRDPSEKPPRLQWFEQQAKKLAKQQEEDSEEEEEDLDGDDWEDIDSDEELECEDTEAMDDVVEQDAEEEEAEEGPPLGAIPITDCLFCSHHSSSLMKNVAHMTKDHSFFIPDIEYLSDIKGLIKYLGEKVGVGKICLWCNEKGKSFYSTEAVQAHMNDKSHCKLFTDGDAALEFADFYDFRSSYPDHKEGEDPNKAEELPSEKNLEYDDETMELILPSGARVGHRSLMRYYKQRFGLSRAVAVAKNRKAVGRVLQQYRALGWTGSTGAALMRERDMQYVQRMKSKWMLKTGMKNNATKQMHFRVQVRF
ZNF239, sequence (Q16600 whole entry, looked up): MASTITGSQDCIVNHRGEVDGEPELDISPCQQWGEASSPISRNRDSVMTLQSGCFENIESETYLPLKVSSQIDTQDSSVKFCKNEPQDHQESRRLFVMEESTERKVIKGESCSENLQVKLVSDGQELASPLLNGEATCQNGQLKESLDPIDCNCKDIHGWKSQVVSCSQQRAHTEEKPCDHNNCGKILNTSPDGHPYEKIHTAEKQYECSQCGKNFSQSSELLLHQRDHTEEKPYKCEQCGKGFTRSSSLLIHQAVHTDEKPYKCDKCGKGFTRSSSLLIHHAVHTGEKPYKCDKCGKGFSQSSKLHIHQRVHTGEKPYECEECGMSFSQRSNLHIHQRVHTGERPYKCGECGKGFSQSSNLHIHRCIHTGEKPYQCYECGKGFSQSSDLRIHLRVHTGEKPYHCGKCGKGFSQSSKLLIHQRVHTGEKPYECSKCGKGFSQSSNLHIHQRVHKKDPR
ZW10, sequence (O43264 whole entry, looked up): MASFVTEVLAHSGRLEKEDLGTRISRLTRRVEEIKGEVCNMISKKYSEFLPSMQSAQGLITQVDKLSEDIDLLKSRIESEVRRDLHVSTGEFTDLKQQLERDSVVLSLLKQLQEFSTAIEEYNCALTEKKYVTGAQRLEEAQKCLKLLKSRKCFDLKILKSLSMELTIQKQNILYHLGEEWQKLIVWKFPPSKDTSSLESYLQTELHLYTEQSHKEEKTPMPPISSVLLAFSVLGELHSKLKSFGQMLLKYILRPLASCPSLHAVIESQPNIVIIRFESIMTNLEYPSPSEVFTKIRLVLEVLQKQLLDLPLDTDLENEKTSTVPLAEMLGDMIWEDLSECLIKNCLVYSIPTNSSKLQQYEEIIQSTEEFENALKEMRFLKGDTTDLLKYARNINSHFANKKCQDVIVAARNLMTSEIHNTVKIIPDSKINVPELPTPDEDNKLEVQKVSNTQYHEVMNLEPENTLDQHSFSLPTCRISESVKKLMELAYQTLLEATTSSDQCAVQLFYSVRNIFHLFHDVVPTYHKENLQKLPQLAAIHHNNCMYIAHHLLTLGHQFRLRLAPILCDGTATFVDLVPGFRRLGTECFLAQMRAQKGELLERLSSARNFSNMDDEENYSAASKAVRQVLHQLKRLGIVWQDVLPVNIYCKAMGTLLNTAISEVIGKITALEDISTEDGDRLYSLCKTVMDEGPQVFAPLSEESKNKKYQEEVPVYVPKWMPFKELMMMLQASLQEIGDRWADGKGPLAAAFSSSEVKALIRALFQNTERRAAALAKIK
ZWILCH, sequence (Q9H900 whole entry, looked up): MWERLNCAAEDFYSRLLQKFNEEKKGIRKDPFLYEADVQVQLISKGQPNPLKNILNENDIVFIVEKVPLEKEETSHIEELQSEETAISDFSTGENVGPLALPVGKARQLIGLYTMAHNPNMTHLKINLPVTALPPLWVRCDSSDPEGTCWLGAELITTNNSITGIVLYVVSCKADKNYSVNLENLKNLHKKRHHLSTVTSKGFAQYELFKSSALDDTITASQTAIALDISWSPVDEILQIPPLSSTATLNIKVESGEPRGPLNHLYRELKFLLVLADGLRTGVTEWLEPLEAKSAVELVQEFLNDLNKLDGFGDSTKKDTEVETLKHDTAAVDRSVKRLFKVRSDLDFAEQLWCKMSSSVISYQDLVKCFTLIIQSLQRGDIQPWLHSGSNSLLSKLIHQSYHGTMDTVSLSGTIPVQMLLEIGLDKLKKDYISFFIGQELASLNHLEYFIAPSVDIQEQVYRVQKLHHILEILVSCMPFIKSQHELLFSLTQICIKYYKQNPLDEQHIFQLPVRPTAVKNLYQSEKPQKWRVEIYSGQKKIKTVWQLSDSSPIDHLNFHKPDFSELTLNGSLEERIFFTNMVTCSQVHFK
ZNF580, sequence (Q9UK33 whole entry, looked up): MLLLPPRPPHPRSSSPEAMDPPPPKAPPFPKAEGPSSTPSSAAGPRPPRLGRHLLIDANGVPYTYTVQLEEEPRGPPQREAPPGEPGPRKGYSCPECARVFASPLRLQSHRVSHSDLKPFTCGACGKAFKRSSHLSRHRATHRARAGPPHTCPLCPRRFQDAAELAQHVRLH

C[C@H](Nc1ncnc2nc[nH]c12)c1cc2cccc(Cl)c2c(=O)n1-c1ccccc1 [duvelisib]
inactive: [1] 0.108 | [2] 0.038 | [3] -0.107 | [4] -0.031 | [5] -0.078 | [6] 0.073 | [7] 0.065 | [8] -0.02 | [9] -0.002 | [10] 0.044 | [11] 0.062

CC(C)c1cnn2c(NCc3ccccc3)cc(NCCCCCCN)nc12
inactive: [1] -0.034 | [2] 0.149 | [3] -0.3 | [12] 0.321 | [4] 0.054 | [6] -0.042 | [7] -0.011 | [8] 0.014 | [9] -0.213 | [10] -0.107 | [11] 0.058

CCn1cc(-c2ccnc3[nH]c(-c4cccc(CN(C)C)c4)cc23)c(-c2ccc(NC(=O)N(C)C)cc2)n1
inactive: [1] 0.036 | [2] 0.095 | [3] 0.01 | [4] 0.091 | [5] 0.092 | [6] 0.097 | [7] -0.077 | [8] 0.022 | [9] 0.022 | [10] 0.01 | [11] -0.085

O=C(Nc1nc2ccccc2n1CCN1CCOCC1)c1cccc([N+](=O)[O-])c1 [IRAK-1-4 Inhibitor I]
inactive: [1] 0.052 | [2] 0.154 | [3] -0.346 | [4] -0.096 | [5] 0.051 | [6] -0.031 | [7] 0.004 | [8] -0.008 | [9] -0.076 | [10] -0.042 | [11] 0.044

C[C@@H](Oc1cc(-c2cnn(C3CCNCC3)c2)cnc1N)c1c(Cl)ccc(F)c1Cl [crizotinib]
inactive: [1] -0.121 | [2] -0.124 | [3] -0.181 | [4] 0.112 | [5] 0.164 | [6] -0.113 | [7] -0.029 | [8] 0.014 | [9] -0.137 | [10] -0.068 | [11] -0.031

COC(=O)N[C@@H](C)CNc1nccc(-c2cn(C(C)C)nc2-c2cc(Cl)cc(NS(C)(=O)=O)c2F)n1 [encorafenib]
inactive: [1] -0.054 | [3] -0.259 | [13] -0.03 | [4] -0.187 | [5] 0.143 | [6] -0.082 | [7] 0.01 | [8] -0.066 | [9] 0.094 | [10] 0.076 | [11] -0.055

Cc1cc(Nc2cc(CN3CCOCC3)c3nc(C)c(Cc4ccc(Cl)cc4F)n3n2)n[nH]1 [gandotinib]
inactive: [1] -0.098 | [2] -0.267 | [3] 0.041 | [4] 0.036 | [5] 0.041 | [6] -0.073 | [7] 0.075 | [8] 0.064 | [9] -0.108 | [10] -0.12 | [11] 0.093

CN1CCN(CCOc2cc(OC3CCOCC3)c3c(Nc4c(Cl)ccc5c4OCO5)ncnc3c2)CC1 [saracatinib]
inactive: [1] -0.083 | [2] 0.052 | [3] -0.276 | [4] -0.025 | [5] 0.108 | [6] 0.047 | [7] -0.005 | [8] 0.044 | [9] -0.031 | [10] -0.012 | [11] -0.051

O=C(CCCCCCNC(=O)c1cnc(N(c2ccccc2)c2ccccc2Cl)nc1)NO [citarinostat]
inactive: [1] -0.004 | [3] 0.306 | [13] 0.054 | [4] -0.089 | [5] -0.013 | [6] 0.083 | [7] -0.011 | [8] -0.031 | [9] 0.033 | [10] 0.104 | [11] -0.043

Cc1cc(SCc2sc(-c3ccc(C(F)(F)F)cc3)nc2C)ccc1OCC(=O)O
inactive: [1] 0.112 | [2] -0.172 | [3] 0.152 | [4] -0.009 | [5] -0.301 | [6] -0.134 | [7] -0.009 | [8] -0.086 | [9] 0.088 | [10] 0.027 | [11] -0.133

CON(C)C(=O)N1N=C(c2cc(F)ccc2F)S[C@@]1(CCCN)c1ccccc1 [filanesib]
inactive: [1] -0.045 | [2] 0.051 | [13] 0.019 | [4] 0.181 | [5] 0.152 | [6] 0.049 | [7] -0.101 | [8] 0 | [9] 0.052 | [10] 0.016 | [11] 0.014

CNCc1ccc(-c2[nH]c3cc(F)cc4c3c2CCNC4=O)cc1 [rucaparib]
inactive: [1] -0.025 | [3] 0 | [13] -0.006 | [4] 0.01 | [5] 0.136 | [6] -0.034 | [7] -0.194 | [8] -0.034 | [9] 0.128 | [10] -0.051 | [11] 0.061

Cc1ccc(-n2nc(C(C)(C)C)cc2NC(=O)Nc2ccc(OCCN3CCOCC3)c3ccccc23)cc1 [doramapimod]
inactive: [1] -0.027 | [2] 0.069 | [3] 0.123 | [4] 0.11 | [5] 0.165 | [6] 0.036 | [7] 0.009 | [8] -0.014 | [9] 0.048 | [10] -0.002 | [11] 0.036

CNc1nc(-c2ccc3c(N)n[nH]c3c2)cc(N2C[C@@H](C(=O)NC3CCCCC3)CC[C@H]2C)n1
inactive: [1] -0.183 | [2] -0.055 | [3] 0.11 | [4] 0.089 | [5] 0.128 | [6] -0.004 | [7] -0.019 | [8] -0.066 | [9] 0.009 | [10] -0.037 | [11] 0.002

Cc1cccc(-c2[nH]c(C(C)(C)C)nc2-c2ccc3nccnc3c2)n1
inactive: [1] 0.01 | [2] 0.013 | [3] -0.107 | [4] -0.073 | [5] -0.183 | [6] 0.014 | [7] 0.008 | [8] -0.05 | [9] 0.006 | [10] 0 | [11] -0.039

Cc1ccc(NC(=O)c2cccc(C(C)(C)C#N)c2)cc1Nc1ccc2ncn(C)c(=O)c2c1
inactive: [1] 0.075 | [2] -0.002 | [13] -0.026 | [4] 0.043 | [5] -0.174 | [6] -0.046 | [7] 0.048 | [8] 0.034 | [9] 0.015 | [10] 0 | [11] -0.006

Cc1nc(Nc2ncc(C(=O)Nc3c(C)cccc3Cl)s2)cc(N2CCN(CCO)CC2)n1 [dasatinib]
inactive: [1] -0.136 | [2] -0.074 | [3] 0.019 | [4] -0.148 | [5] -0.085 | [6] 0 | [7] 0.012 | [8] 0.078 | [9] -0.124 | [10] -0.05 | [11] -0.017

CS(=O)(=O)N1CCN(Cc2cc3nc(-c4cccc5[nH]ncc45)nc(N4CCOCC4)c3s2)CC1 [pictilisib]
inactive: [1] -0.038 | [2] -0.249 | [3] -0.249 | [4] 0.02 | [5] -0.037 | [6] 0.107 | [7] 0.144 | [8] 0.01 | [9] 0.005 | [10] -0.026 | [11] 0.104

CN1CCN(c2nc(C3=C(c4c[nH]c5ccccc45)C(=O)NC3=O)c3ccccc3n2)CC1 [sotrastaurin]
inactive: [1] -0.019 | [2] 0.144 | [13] 0.001 | [4] 0.014 | [5] 0.039 | [6] 0.016 | [7] 0.018 | [8] -0.027 | [9] -0.089 | [10] -0.059 | [11] 0.026

CC[C@@H]1C(=O)N(C)c2cnc(Nc3ccc(C(=O)NC4CCN(C)CC4)cc3OC)nc2N1C1CCCC1
inactive: [1] 0.029 | [3] 0.328 | [13] -0.041 | [4] -0.017 | [5] 0.037 | [6] 0.047 | [7] 0.069 | [8] 0.022 | [9] -0.197 | [10] -0.078 | [11] -0.031

Cc1cccc(CC(=O)N2CCc3c2ccc(-c2cn(C)c4ncnc(N)c24)c3F)n1
inactive: [1] 0.008 | [2] 0 | [3] 0.045 | [4] -0.101 | [5] -0.045 | [6] -0.22 | [7] -0.019 | [8] -0.065 | [9] 0.034 | [10] 0.027 | [11] -0.031

c1cn2cc(-c3ccc4cn[nH]c4c3)nc(Nc3ccc(N4CCOCC4)cc3)c2n1 [entospletinib]
inactive: [1] 0.011 | [3] 0.031 | [13] 0.1 | [4] -0.14 | [5] 0.004 | [6] -0.111 | [7] 0.021 | [8] 0.037 | [9] 0.063 | [10] 0.022 | [11] 0.068

Cn1c2cc(S(C)=O)sc2c2cnn(Cc3cccc(N)c3)c(=O)c21 (stereo not drawn)
inactive: [1] 0.237 | [2] 0.34 | [3] 0.084 | [4] 0.008 | [5] 0.259 | [6] 0.021 | [7] -0.061 | [8] -0.006 | [9] 0.115 | [10] -0.04 | [11] -0.053
